High-throughput results from PubChem.
ABCB6 inh 2: ABCB6 transporter inhibitors, primary screen, K562-ABCB6 cells, flow cytometry, MLPCN library; AID 602162, 2011; ATP-binding cassette sub-family B member 6 (Homo sapiens), Q9NP58; fluorescence ratio to DMSO, % at 10 µM; K562-ABCB6 porphyrin accumulation, 1 h; stronger effect = lower value; 0.19% of 360,000 active;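 active = fluorescence ratio to DMSO below 75%, the collection mean minus 3 SD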;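 also: signal is porphyrin accumulated inside mitochondria; 100% equals median channel fluorescence of DMSO control wells; lower ratio means ABCB6 inhibition with less porphyrin fluorescence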
Target sequence (Q9NP58 whole entry, looked up): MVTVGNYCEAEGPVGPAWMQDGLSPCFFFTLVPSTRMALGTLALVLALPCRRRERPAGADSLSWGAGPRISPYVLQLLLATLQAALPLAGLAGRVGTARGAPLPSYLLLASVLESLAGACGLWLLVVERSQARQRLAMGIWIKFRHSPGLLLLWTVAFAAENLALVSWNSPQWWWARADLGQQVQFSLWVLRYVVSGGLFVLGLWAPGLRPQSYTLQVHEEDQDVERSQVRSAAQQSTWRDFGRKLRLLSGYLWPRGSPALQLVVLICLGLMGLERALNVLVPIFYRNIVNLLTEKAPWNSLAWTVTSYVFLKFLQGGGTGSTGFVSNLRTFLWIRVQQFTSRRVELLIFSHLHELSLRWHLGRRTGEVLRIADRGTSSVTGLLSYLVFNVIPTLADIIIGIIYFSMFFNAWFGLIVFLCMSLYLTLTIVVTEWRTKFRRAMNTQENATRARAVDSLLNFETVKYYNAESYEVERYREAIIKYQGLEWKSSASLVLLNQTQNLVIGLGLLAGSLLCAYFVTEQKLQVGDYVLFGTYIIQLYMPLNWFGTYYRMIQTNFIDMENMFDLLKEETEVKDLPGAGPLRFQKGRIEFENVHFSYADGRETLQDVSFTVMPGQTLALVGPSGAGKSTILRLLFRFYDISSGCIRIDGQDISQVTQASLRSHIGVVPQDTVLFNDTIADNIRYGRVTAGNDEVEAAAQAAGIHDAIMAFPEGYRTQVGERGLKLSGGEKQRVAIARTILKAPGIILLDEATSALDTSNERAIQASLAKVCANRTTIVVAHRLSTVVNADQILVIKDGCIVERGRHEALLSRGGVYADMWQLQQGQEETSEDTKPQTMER
bovine MsrA act: bovine MsrA enzyme activators, primary screen, biochemical, absorbance, HTS. 0.3% of 360,000 active. activation, % at 10.6 µM. Methionine sulfoxide reductase A (Bos taurus). purified bovine MsrA, absorbance read-out. AID 602163, 2012; in the data active = activation above about 7.5%;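 also: 0% = vehicle and 100% = reference activator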
MsrA inhibitor: bovine MsrA enzyme inhibitors, primary screen, biochemical, absorbance, HTS | AID 651718, 2012 | 0.75% of 360,000 active | inhibition, % at 15.5 µM | purified bovine MsrA, absorbance read-out | Methionine sulfoxide reductase A (Bos taurus); in the data active = inhibition above about 4.5%;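 also: 0% = vehicle wells with enzyme and 100% = reference inhibitor wells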
SMARCA2 activ: SMARCA2 (BRM) function activators, primary screen, cell-based, luminescence, high throughput | 1% of 370,000 active | activation, % at 9.1 µM | MG213 cells, MMTV-luciferase reporter, dexamethasone, overnight; in the data active = activation above about 7.8%;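 also: 0% = vehicle wells and 100% = reference activator wells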
An asterisk follows results filed as active. This is a sample that favours compounds with a hit; in the whole collection about 2.1% have one here.

`CCOC(=O)CN1N=C(/C=C/c2ccccc2)CCC1=O` gave ABCB6 inh 2 99, bovine MsrA act -4, MsrA inhibitor 2 and SMARCA2 activ 1.
CCC(=O)N1c2ccccc2NC2=C(C(=O)CC(c3ccco3)C2)C1c1ccco1 (centres undefined) was read as ABCB6 inh 2 107, bovine MsrA act -4, MsrA inhibitor 4.6* and SMARCA2 activ 0.
Screening COc1ccc(C(C(=O)NC2CCCC2)n2c(CSCCOc3ccccc3)nc3ccccc32)cc1 (centres undefined) returned MsrA inhibitor 0 and SMARCA2 activ -13.
For COc1ccccc1C(=O)Nc1nnc(SCC(=O)Nc2ccc3c(c2)oc2ccccc23)s1 the results were ABCB6 inh 2 93, bovine MsrA act -3, MsrA inhibitor 0 and SMARCA2 activ 13*.
`CCCCOCC1CN(CCCC)S(=O)(=O)c2c(Oc3ccc(C(C)C)cc3)cccc2O1` (centres undefined) gave MsrA inhibitor 0 and SMARCA2 activ -3.
Screening O=S(=O)(CC1NCc2cc(F)ccc21)NCCc1ccccc1 (centres undefined) returned SMARCA2 activ -4.
CCCOc1ccc(CNC(=S)N/N=C/c2ccc([N+](=O)[O-])cc2)cc1 was read as ABCB6 inh 2 62*, bovine MsrA act -12, MsrA inhibitor 2 and SMARCA2 activ 0.
For CC(=O)c1c(OC(=O)c2ccco2)c2ccccc2n1C the results were ABCB6 inh 2 129, bovine MsrA act -2, MsrA inhibitor 4.6* and SMARCA2 activ -3.
For CCn1c(/C=C2/C(=O)N(C)c3ccccc32)nc2ccccc2c1=O the results were ABCB6 inh 2 90, bovine MsrA act -4, MsrA inhibitor 1 and SMARCA2 activ -2.
Screening CN(Cc1cn(Cc2ccccc2)nn1)S(=O)(=O)c1ccccc1Br returned SMARCA2 activ 0.
CC(=O)Nc1ccc(Nc2cc(C)nc3c(-c4ccc(Cl)cc4)c(C)nn23)cc1 was read as ABCB6 inh 2 89, bovine MsrA act -9, MsrA inhibitor 0 and SMARCA2 activ 7.9*.
`Cc1ccc(C(=O)N/N=C\c2cccnc2)s1` gave ABCB6 inh 2 99, bovine MsrA act -2, MsrA inhibitor 2 and SMARCA2 activ 1.
`COc1cc(/C=C/C(=O)Nc2ccc3nc4n(c(=O)c3c2)CCCC4)cc(OC)c1OC` gave ABCB6 inh 2 93, bovine MsrA act -3, MsrA inhibitor 4.6* and SMARCA2 activ -3.
Screening C=CCN1C(=O)[C@H](CC(=O)NCCCC)[C@@]2(C(=O)OCC)CCCC=C12 returned SMARCA2 activ -2.
For COC(=O)C1CN(Cc2cn(Cc3ccc(OC)cc3)nn2)CCS(=O)(=O)N1Cc1ccc(F)cc1 (centres undefined) the results were SMARCA2 activ -1.
For Cc1cc(-c2n[nH]c(=S)n2/N=C/C=C/c2ccccc2)n[nH]1 the results were ABCB6 inh 2 65*, bovine MsrA act -1, MsrA inhibitor 1 and SMARCA2 activ -1.
`O=C(c1nnc(Cc2ccc(Cl)cc2)o1)N1CCOCC1` gave ABCB6 inh 2 100, bovine MsrA act -2, MsrA inhibitor 0 and SMARCA2 activ -1.
COc1ccc(-n2c(COc3ccccc3)nnc2SCC(=O)Nc2ccc3c(c2)OCCO3)cc1 was read as SMARCA2 activ 0.
For COc1ccc(C2=CC3=C(Br)C(=O)C(C)(O)C(=O)C3=CO2)cc1 (centres undefined) the results were ABCB6 inh 2 102 and bovine MsrA act -4.
COc1ccc(CCNC(=S)NC(=O)c2c(-c3ccccc3Cl)noc2C)cc1OC was read as ABCB6 inh 2 100, bovine MsrA act -1, MsrA inhibitor -1 and SMARCA2 activ -1.
For COc1ccc(NC(=O)/C(Cl)=C(/Cl)S(=O)(=O)Cc2ccccc2)cn1 the results were ABCB6 inh 2 60*, bovine MsrA act -4, MsrA inhibitor 1 and SMARCA2 activ -9.
O=C(CCn1nnc(-c2cccs2)n1)NCc1cccs1 was read as SMARCA2 activ -1.
Screening Cc1ccc2nc(-c3ccc(NC(=O)COC(=O)c4ccco4)cc3)sc2c1 returned ABCB6 inh 2 94, bovine MsrA act -9, MsrA inhibitor 0 and SMARCA2 activ 7.9*.
`CC(C)CCN(C)C1CCN(C(=O)Nc2ccccc2)CC1` gave SMARCA2 activ 7.8*.
For CCOc1cc(/C=C2\SC(=S)N(Nc3ccccc3)C2=O)ccc1O the results were ABCB6 inh 2 230, bovine MsrA act -11, MsrA inhibitor 1 and SMARCA2 activ 4.
For CC(C)c1ccc(N(CC(=O)NCCc2ccccc2)C(=O)c2csnn2)cc1 the results were ABCB6 inh 2 102, bovine MsrA act 2, MsrA inhibitor 0 and SMARCA2 activ 7.8*.
Screening O=C(CNc1cccc2ccccc12)N/N=C/C=C/c1ccco1 returned ABCB6 inh 2 91, bovine MsrA act -5, MsrA inhibitor 4.6* and SMARCA2 activ 1.
CCOc1ccc(C(=O)NCc2cccs2)cc1 was read as ABCB6 inh 2 91, bovine MsrA act -6, MsrA inhibitor -1 and SMARCA2 activ 7.9*.
Screening O=C(Nc1ccccc1)N1CCC(c2ccccc2)C1 (centres undefined) returned ABCB6 inh 2 101, bovine MsrA act -5, MsrA inhibitor -1 and SMARCA2 activ 7.8*.
For CC1=C(SCc2ccccc2)C(=O)c2ccccc2C1=O the results were ABCB6 inh 2 115, bovine MsrA act 1, MsrA inhibitor 21* and SMARCA2 activ -10.
Screening COc1cc(/C=C2\SC(=O)N(CCNC(=O)c3sc4cc(F)ccc4c3Cl)C2=O)cc(OC)c1OC returned ABCB6 inh 2 73*, bovine MsrA act -16, MsrA inhibitor 0 and SMARCA2 activ -2.
Screening CN1C(=O)/C(=C/c2cn(CC(=O)NCc3ccco3)c3ccccc23)NC1=S returned MsrA inhibitor 0 and SMARCA2 activ -1.
Screening O=C(N/C(=C\c1ccc([N+](=O)[O-])cc1)C(=O)N1CCOCC1)c1ccccc1 returned ABCB6 inh 2 99, bovine MsrA act -7, MsrA inhibitor 4.6* and SMARCA2 activ -2.
COC(=O)CCCn1cc(CN2CC=CS2(=O)=O)nn1 was read as SMARCA2 activ -1.
For COC(=O)[C@H](CC(C)C)N1Cc2nnn(CC3CCCCC3)c2-c2cc(F)ccc2S1(=O)=O the results were SMARCA2 activ -5.
